Results: PubChem BioAssay
Activity calls are given as the source filed them.

Columns and labels:
[1] = tested on: Plasmodium falciparum Sir2 (PF13_0152, Sir2A); test: pfSir2 binders on small-molecule microarrays, primary screen, biochemical, small-molecule microarray, 635 nm fluorescence (AID 1098); conditions: small-molecule microarray binding, fluorescence 635 nm; higher = more signal;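 further: score merges spot fluorescence intensity with its signal-to-noise ratio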
[2] = small-molecule microarray binders of probe aDKK1, primary screen, biochemical, biotinylated probe, 635/667 nm fluorescence (AID 1099); conditions: higher = more signal;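 further: score merges 667nm spot fluorescence with signal to noise across triplicate slides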
[3] = small-molecule microarray binders of probe aCHRDL2, primary screen, biochemical, biotinylated probe, 635/667 nm fluorescence (AID 1100); conditions: higher = more signal
[4] = splicing luciferase reporter signal modulators, primary screen, spliceosome inhibition project, cell-based, HEK293, splice +/- reporter (AID 1101); conditions: luminescence, 24 h, higher = more signal, called active from +8 up or from −8 down;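 further: HEK293 cells carrying a splicing-competent luciferase reporter gene; test concentration not given here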
[5] = target: Fibroblast growth factor 10 (Homo sapiens) (UniProt O15520); test: FGF10 binders on small-molecule microarrays, primary screen, biochemical, small-molecule microarray, 635 nm fluorescence (AID 1102); conditions: FGF10 binding, fluorescence 635 nm, higher = more signal
[6] = tested on: glycogen synthase kinase-3 (GSK3A per assay name; protocol says GSK3B); test: GSK3 binders on small-molecule microarrays, primary screen, biochemical, small-molecule microarray, 635 nm fluorescence, GSK3A (AID 1103); conditions: small-molecule microarray binding, fluorescence 635 nm; higher = more signal; further: the record names both GSK3A and GSK3B
[7] = target: Epidermal growth factor receptor (Homo sapiens) (UniProt P00533); test: EGFR binders on small-molecule microarrays, primary screen, biochemical, small-molecule microarray, 635 nm fluorescence (AID 1104); conditions: EGFR binding, higher = more signal;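 further: score merges 667 nm emission intensity with spot signal to noise over triplicate slides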
[8] = target: Follistatin-related protein 3 (Homo sapiens) (UniProt O95633); test: FSTL3 binders on small-molecule microarrays, primary screen, biochemical, small-molecule microarray, 635 nm fluorescence (AID 1105); conditions: FSTL3 binding, higher = more signal;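 further: score merges emission near 667 nm and signal to noise per printed spot across three slides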
[9] = target: Dickkopf-related protein 1 (Homo sapiens) (UniProt O94907); test: DKK1 binders on small-molecule microarrays, primary screen, biochemical, small-molecule microarray, 635 nm fluorescence scan (AID 1106); conditions: DKK1 binding, higher = more signal;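 further: score merges emission near 667 nm with signal to noise over three replicate slides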
[10] = tested on: Inhibin beta A chain (activin A); test: INHBA (activin A) binders on microarrays, primary screen, biochemical, small-molecule microarray, 635 nm fluorescence scan (AID 1107); conditions: small-molecule microarray binding, higher = more signal;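 further: mouse activin A protein probed at 4.33 µg/mL on printed slides; score merges bound-protein fluorescence near 667 nm with spot signal-to-noise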
[11] = tested on: Human papillomavirus type 1a protein E7 (residues 44-93); test: HPV1a E7 fragment binders on microarrays, primary screen, biochemical, small-molecule microarray, residues 44-93, 635 nm fluorescence (AID 1108); conditions: small-molecule microarray binding, fluorescence 635 nm; higher = more signal;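 further: E7 fragment applied at 1 µg/mL in TBST for 1 h at 4 C; score combines spot fluorescence with its signal to noise ratio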
[12] = modulators of HCV replicon luciferase signal, primary screen, HCV replication inhibitor project, Huh7 cells, luciferase reporter (AID 1109); conditions: 48 h, higher = more signal;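 further: huh7 hepatoma cells harbouring a luciferase neomycin HCV replicon reporter; luciferase luminescence as measure of HCV replicon replication; test concentration not given here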
[13] = target: Left-right determination factor 2 (Homo sapiens) (UniProt O00292); test: LEFTY2 binders on small-molecule microarrays, primary screen, biochemical, small-molecule microarray, 635 nm fluorescence scan (AID 1110); conditions: LEFTY2 binding, higher = more signal
[14] = target: Calmodulin-1 (Homo sapiens) (UniProt P0DP23); test: CALM1 binders on microarrays, EGTA buffer, profiling panel, biochemical, small-molecule microarray, Cy5-labelled CALM1 (AID 1111); conditions: Cy5-CALM1 binding fluorescence, higher = more signal;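 further: labelled calmodulin applied in Tris saline Tween buffer holding calcium plus EGTA and DTT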
[15] = target: Calmodulin-1 (Homo sapiens) (UniProt P0DP23); test: calcium-bound CALM1 binders on microarrays, profiling panel, artefact control for SMM control-protein annotation, biochemical, small-molecule microarray, Cy5-labelled CALM1, plus calcium (AID 1112); conditions: Cy5-CALM1 binding fluorescence, higher = more signal;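 further: score merges spot fluorescence with signal to noise from triplicate slides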
[16] = small-molecule microarray binders of probe aWnt5a, primary screen, biochemical, biotinylated probe, 635/667 nm fluorescence (AID 1113); conditions: higher = more signal;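 further: score merges 667 nm fluorescence intensity with signal-to-noise per printed feature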
[17] = small-molecule microarray binders of probe aShh, primary screen, biochemical, biotinylated probe, 635/667 nm fluorescence (AID 1114); conditions: higher = more signal;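 further: probe is biotin-labelled aShh protein from a stem cell growth factor screen; measures binding of labelled protein to compounds printed on the slide; score merges feature fluorescence at 667 nm with signal-to-noise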
[18] = small-molecule microarray binders of probe aNog, primary screen, biochemical, biotinylated probe, 635/667 nm fluorescence (AID 1115); conditions: higher = more signal;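 further: probe is biotinylated aNog protein used at 0.15 µg/mL for 1 h at 4 C; z-score combines 667 nm fluorescence of each spot with its signal to noise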
[19] = target: Torsin-1A-interacting protein 1 (Homo sapiens) (UniProt Q5JTV8); test: LAP1 binders from COS7 cell lysate, primary screen, small-molecule microarray, 635/667 nm fluorescence (AID 1116); conditions: COS7-hLAP1 lysate binding, 635 nm fluorescence, higher = more signal
[20] = target: Alpha-bungarotoxin (Bungarus multicinctus) (UniProt P60615); test: alpha-bungarotoxin binders on microarray, profiling panel, artefact control for SMM control protein annotation, biochemical, small-molecule microarray, Alexa647 label, 635/667 nm fluorescence (AID 1117); conditions: alpha-BTX-A647 binding fluorescence, higher = more signal
Alpha-bungarotoxin (Bungarus multicinctus), sequence (P60615 whole entry, looked up): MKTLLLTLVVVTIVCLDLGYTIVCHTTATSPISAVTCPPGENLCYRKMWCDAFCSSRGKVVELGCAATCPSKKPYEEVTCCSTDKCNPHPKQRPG

Left-right determination factor 2 (Homo sapiens), sequence (O00292 whole entry, looked up): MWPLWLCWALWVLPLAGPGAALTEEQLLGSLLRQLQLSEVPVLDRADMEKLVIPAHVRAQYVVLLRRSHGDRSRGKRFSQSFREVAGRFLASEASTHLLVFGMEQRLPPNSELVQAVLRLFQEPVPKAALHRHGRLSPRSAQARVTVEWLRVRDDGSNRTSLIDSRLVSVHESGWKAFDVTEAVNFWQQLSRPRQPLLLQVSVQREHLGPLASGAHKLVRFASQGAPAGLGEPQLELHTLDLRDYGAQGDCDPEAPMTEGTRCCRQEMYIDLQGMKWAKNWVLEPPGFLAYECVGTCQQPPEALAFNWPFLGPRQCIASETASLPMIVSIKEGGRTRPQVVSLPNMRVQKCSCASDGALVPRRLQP
Torsin-1A-interacting protein 1 (Homo sapiens), sequence (Q5JTV8 whole entry, looked up): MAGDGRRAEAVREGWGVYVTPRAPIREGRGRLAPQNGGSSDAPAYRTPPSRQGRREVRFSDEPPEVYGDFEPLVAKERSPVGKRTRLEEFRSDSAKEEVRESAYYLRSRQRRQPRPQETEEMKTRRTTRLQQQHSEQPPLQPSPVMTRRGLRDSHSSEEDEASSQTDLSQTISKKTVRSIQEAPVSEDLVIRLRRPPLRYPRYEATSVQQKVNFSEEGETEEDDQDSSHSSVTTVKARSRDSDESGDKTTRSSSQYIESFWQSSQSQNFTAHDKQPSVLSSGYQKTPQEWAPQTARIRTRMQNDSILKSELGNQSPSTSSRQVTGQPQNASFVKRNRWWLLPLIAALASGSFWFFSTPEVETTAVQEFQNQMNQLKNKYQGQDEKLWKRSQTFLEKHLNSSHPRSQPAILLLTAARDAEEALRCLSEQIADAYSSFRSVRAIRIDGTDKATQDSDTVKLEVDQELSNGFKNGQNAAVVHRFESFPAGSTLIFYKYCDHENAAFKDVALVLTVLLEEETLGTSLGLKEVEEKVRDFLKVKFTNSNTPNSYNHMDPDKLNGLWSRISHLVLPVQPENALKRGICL
Dickkopf-related protein 1 (Homo sapiens), sequence (O94907 whole entry, looked up): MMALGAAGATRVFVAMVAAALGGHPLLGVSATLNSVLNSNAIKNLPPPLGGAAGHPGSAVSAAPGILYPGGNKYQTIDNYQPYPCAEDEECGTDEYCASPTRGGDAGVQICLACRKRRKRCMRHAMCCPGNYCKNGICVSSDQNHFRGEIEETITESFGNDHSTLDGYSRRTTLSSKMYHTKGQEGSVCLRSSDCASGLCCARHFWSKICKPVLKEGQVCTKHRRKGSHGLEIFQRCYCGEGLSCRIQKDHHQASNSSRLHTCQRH
Epidermal growth factor receptor (Homo sapiens), sequence (P00533 whole entry, looked up): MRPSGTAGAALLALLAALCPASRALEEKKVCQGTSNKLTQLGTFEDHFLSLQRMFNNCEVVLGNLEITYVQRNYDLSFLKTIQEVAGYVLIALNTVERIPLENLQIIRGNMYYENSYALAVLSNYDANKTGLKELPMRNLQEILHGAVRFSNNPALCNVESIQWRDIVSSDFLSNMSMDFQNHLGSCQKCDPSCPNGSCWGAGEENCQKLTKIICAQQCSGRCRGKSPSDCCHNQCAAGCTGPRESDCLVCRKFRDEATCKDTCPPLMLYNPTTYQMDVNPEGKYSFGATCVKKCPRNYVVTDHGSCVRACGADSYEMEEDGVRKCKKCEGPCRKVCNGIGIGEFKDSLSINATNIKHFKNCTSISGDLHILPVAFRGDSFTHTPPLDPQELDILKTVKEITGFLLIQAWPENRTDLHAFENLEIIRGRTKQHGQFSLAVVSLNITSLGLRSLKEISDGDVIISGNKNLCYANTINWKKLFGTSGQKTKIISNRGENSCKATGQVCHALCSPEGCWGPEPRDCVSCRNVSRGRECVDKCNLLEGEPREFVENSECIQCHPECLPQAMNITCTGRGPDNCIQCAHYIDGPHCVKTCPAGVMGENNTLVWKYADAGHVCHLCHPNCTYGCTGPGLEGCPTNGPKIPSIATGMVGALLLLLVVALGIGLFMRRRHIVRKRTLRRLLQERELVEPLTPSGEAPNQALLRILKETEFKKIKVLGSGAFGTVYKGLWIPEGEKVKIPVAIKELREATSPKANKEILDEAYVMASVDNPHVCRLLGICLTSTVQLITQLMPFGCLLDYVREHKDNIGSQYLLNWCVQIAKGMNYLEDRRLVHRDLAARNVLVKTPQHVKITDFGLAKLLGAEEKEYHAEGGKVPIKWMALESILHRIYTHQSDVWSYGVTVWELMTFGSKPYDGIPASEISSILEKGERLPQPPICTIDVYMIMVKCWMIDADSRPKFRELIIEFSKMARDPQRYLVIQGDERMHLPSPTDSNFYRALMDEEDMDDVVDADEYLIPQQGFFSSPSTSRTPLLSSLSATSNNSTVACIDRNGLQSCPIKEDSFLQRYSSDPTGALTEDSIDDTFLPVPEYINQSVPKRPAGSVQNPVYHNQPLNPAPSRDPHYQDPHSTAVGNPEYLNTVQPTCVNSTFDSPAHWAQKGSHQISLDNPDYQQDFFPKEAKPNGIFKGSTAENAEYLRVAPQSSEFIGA
Fibroblast growth factor 10 (Homo sapiens), sequence (O15520 whole entry, looked up): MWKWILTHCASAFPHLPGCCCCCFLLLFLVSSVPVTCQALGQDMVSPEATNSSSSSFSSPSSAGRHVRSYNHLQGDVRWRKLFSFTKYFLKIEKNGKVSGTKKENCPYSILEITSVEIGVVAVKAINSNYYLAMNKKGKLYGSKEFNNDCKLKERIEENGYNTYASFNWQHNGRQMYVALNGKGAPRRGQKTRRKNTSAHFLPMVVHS
Follistatin-related protein 3 (Homo sapiens), sequence (O95633 whole entry, looked up): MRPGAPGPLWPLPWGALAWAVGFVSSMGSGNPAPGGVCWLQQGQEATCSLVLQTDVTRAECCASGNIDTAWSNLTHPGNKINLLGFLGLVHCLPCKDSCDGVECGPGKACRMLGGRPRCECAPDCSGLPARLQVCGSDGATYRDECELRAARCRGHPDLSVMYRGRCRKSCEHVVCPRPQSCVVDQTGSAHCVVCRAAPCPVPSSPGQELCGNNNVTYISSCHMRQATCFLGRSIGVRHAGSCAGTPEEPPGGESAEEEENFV

SMILES	composite z-score [1]	composite z-score [2]	composite z-score [3]	z-score [4]	composite z-score [5]	composite z-score [6]	composite z-score [7]	composite z-score [8]	composite z-score [9]	composite z-score [10]	composite z-score [11]	z-score [12]	composite z-score [13]	composite z-score [14]	composite z-score [15]	composite z-score [16]	composite z-score [17]	composite z-score [18]	composite z-score [19]	composite z-score [20]
CCOC(=O)C[C@H]1[C@H](OC(=O)Cc2ccc3c(c2)OCO3)[C@@H](NC(=O)c2ccccc2)c2cc(OCCCO)ccc2N1C(=O)c1ccc2ccccc2n1	0.347	-0.0053	-0.329	-2.44 (inactive)	0.274	0.329	0.548	0.0676	0.328	0.318	0.594	0.173	0.11	0.481	-0.455	-0.152	0.172	-0.0675	0.761	-0.055
CCCCCCCCCCC(O)C1C=CC2C(=O)NC(=O)C2N1Nc1ccccn1 (stereo not given)	1.07	0.482	0.883	0.447 (inactive)	-0.649	-0.811	-0.689	-0.448	-0.765	0.997	1.08	-2.64	-0.765	1.4	0.945	-0.0566	0.337	1.7	-0.0182	0.217
C=C(CCCC)/C(=C/C[C@H](OC(=O)c1ccncc1)c1ccc(CO)o1)c1cc(C(=O)OC)ccc1OC	1.21	0.0946	-0.125	0.84 (inactive)	0.565	1.26	0.356	0.928	0.575	0.554	-0.0541	-1.93	0.982	0.786	-0.324	-0.196	0.256	0.95	0.539	1.28
N#Cc1ccc(NN2C(C(O)c3ccccc3)C=CC3C(=O)N(c4ccccc4)C(=O)C32)cc1 (stereo not given)	1.3	0.313	0.557	1.3 (inactive)	0.968	-0.353	-0.0382	0.441	-0.257	0.658	0.117	0.335	-0.135	-0.0722	-0.162	0.0797	-0.102	0.642	-0.113	0.153
COc1ccc(C#Cc2ccc3c(c2)[C@]2(C(=O)N3)[C@H](C(=O)O)[C@H]3C(=O)O[C@H](c4ccccc4)[C@H](c4ccccc4)N3[C@@H]2c2ccc(OCCO)cc2)cc1	1.48	0.192	0.296	-0.825 (inactive)	0.929	0.984	0.45	0.486	0.195	-0.159	0.873	-1.92	0.336	2.25	0.87	-0.0617	0.0492	0.141	2	2.28
COc1ccccc1CN1C(=O)c2ccccc2[C@@]2(Cc3ccccc3N(C3CC3)C2=O)[C@@H]1c1ccc(CO)cc1	0.76	-0.0899	0.322	0.312 (inactive)	-0.671	-0.928	-0.724	-0.279	-0.535	0.52	-0.447	-0.344	-0.921	0.117	-0.164	-0.131	0.0062	-0.422	-0.455	0.134
COc1cc(C(O)C2C=CC3C(=O)N(C)C(=O)C3N2NC(=O)OC(C)(C)C)cc(OC)c1OC (stereo not given)	1.27	1.2	0.739	1.21 (inactive)	0.447	0.833	0.189	0.234	-0.076	0.442	0.968	-0.639	0.0493	1.34	0.12	0.343	0.848	1.6	0.102	0.312
C[C@]12C(=O)N(CCCCCO)[C@@H]3C(=O)N(c4ccc(Cl)cc4)CC=CC31O[C@@H]1/C=C\CCCOC(=O)C12 (stereo not given in full)	0.677	-0.131	0.557	-0.0628 (inactive)	-1.21	-1.82	-1.22	-0.934	-1.19	-0.0839	-1.86	-0.381	-1.95	-0.811	1.22	-0.23	-0.138	-0.125	-0.579	-0.797
COC(=O)[C@@]1(Cc2ccc(OC)cc2)[C@H]2c3cc(C(=O)N(C)C)n(CCF)c3C[C@H]2CN1C(=O)c1ccccc1	1.17	1.23	0.923	-0.674 (inactive)	0.601	1.14	0.185	1.03	-0.123	0.854	0.528	-1.83	0.216	2.13	1.02	0.027	0.675	1.82	1.01	1.79
C=C[C@@H](O)[C@H]1CC(c2ccccc2)=NO1	1.46	-0.187	0.0537	0.147 (inactive)	0.0244	-0.408	0.449	0.046	0.271	0.614	-0.893	0.479	0.277	-0.358	-0.711	-0.208	0.167	-0.0524	0.0222	-0.0532
CO[C@H]1O[C@H](CO)[C@@H](OC(=O)Nc2cccc(F)c2)[C@H](OC(=O)Nc2ccc3c(c2)OCO3)[C@H]1OC(=O)Nc1ccc2c(c1)OCO2	0.932	0.0673	0.307	-0.197 (inactive)	0.693	0.26	0.199	0.55	0.177	0.674	1.12	-1.37	0.0115	0.67	-0.957	-0.0735	0.0469	0.201	3.02	0.972
